Source: PubChem (National Center for Advancing Translational Sciences (NCATS))
In the library only some 7.6% were active in any assay of this set; here they are far more common.
SW480 rerep – inducers of DNA re-replication in SW480 colon cancer cells. 340,000 compounds, 1.8% hits. SW480 DNA re-replication, Hoechst DNA content imaging, 48 h. Potency, µM (doses to about 46.1 µM), most hits filed as activators; note: nearly all actives have a fitted effect of over 55% in size
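Quantitative HTS format with DMSO vehicle controls; 48 hr drug incubation at 37 C, then 40 min Hoechst staining and scanning imager measurement at 405 nm excitation.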
KB-V1 MDR tox – KB-V1 MDR subline cytotoxicity; KB-V1 MDR cells viability, CellTiter-Glo, 72 h; Potency, µM (highest dose often 46.1 µM), hits mostly cytotoxic; 400,000 compounds, 3.4% hits; note: nearly all actives have a fitted effect of over 60% in size
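KB-V1 MDR subline cells in DMEM (phenol-red free, 10% FBS) exposed to compounds in qHTS concentration series for 72 h at 37 degrees C. Viability read by CellTiter-Glo luminescence; concentration-effect curves fitted after normalization and correction.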
KB-3-1 cytotox – KB-3-1 parental cell cytotoxicity; Potency, µM (doses to about 46.1 µM), most hits filed as cytotoxic; 400,000 compounds, 1.4% hits; KB-3-1 viability, CellTiter-Glo ATP luminescence, 72 h; note: nearly all actives have a fitted effect of over 60% in size
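Here the drug-naive KB-3-1 line serves as comparator for MDR sub-line selectivity; cells received compound titrations, 72 h at 37 °C, then CellTiter-Glo readout.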
MCF10A rerep – inducers of DNA re-replication in MCF 10A breast cells. AID 624296. Potency, µM (titrated, usually from 46.1 µM), hits mostly activators. 350,000 compounds, 2.9% hits. MCF 10A DNA re-replication, Hoechst nuclear intensity, 48 h; note: nearly all actives have a fitted effect of over 50% in size
hERG WT inh – KCNH2 (human, wildtype) channel inhibition; Q12809; U2OS, BacMam KCNH2, thallium flux FluxOr; hits give low values; activity change, % at 1.84 µM; 340,000 compounds, 0.37% hits; AID 720551;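 active = maximum activity change below -70%; inconclusive = maximum activity change between -70% and -50%; inactive = maximum activity change above -50%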
Target sequence (Q12809 whole entry, looked up): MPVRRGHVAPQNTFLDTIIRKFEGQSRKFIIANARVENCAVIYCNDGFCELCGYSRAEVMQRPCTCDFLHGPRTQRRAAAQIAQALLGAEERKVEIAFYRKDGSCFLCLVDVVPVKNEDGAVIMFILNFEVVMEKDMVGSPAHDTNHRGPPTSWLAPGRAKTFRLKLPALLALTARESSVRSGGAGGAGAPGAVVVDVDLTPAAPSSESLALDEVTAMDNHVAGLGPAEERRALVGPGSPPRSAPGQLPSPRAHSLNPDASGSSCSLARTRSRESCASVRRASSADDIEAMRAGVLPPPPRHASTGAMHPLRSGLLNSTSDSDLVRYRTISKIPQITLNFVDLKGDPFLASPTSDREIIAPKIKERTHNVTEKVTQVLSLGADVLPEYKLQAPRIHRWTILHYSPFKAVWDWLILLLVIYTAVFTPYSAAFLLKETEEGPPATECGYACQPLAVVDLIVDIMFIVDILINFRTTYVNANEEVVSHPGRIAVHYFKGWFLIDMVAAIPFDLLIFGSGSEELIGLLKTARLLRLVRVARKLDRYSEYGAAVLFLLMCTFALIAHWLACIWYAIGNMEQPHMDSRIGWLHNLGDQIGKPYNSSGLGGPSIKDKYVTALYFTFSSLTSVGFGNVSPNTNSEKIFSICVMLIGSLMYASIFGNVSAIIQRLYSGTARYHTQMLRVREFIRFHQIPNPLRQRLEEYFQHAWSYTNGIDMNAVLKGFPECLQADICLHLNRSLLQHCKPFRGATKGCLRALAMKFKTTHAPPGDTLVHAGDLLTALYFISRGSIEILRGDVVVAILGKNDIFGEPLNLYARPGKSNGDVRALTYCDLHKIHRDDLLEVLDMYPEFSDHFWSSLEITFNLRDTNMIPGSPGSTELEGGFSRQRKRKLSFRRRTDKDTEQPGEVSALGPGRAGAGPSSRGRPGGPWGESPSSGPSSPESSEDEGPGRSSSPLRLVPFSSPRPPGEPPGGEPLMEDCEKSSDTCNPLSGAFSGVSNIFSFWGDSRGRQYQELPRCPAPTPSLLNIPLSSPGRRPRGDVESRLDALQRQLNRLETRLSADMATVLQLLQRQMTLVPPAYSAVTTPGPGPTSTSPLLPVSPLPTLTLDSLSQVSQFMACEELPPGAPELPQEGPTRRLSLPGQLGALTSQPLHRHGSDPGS
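U2OS cells transduced with wild-type KCNH2 virus are loaded with FluxOr dye for 45 min, and thallium flux is measured in kinetic reads before and after stimulation buffer. Rate constants are normalized to DMSO controls.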
KCNH2 3.1 block – KCNH2 3.1 (human) potassium channel inhibition. U2OS KCNH2 3.1, thallium flux FluxOr; hits give low values. activity change, % (tested at about 1.8 µM). 340,000 compounds, 0.95% hits. AID 720553;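 active = maximum activity change below -70%; inconclusive = maximum activity change from -70% to -50%; inactive = maximum activity change above -50%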;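 note: thallium influx rate constant from kinetic fluorescence after stimulation buffer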
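Steps: virus added to U2OS suspension (4 h, RT, dark); medium with 10% FBS added, cells plated, 37 C overnight; FluxOr/Red40 loading buffer 45 min RT; stimulation buffer, 2 min kinetic read; rate constant normalized.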
Each line names hits and unclear results; the compound was inactive in the other large screens; ! = repeats disagree. Unless noted, calls come from the whole dose curve; as a rule, active = well fitted curve in the direction sought with a large enough effect; inconclusive = small, poorly fitted or top-dose-only effect, or another doubt; inactive = no such curve, though single readings can be large; an effect the other way counts as inactive or inconclusive.

O=C(N/N=C\c1ccc(CNS(=O)(=O)c2ccccc2)o1)C(=O)Nc1ccc(F)cc1	none (no result: SW480 rerep)
COc1cc(OC)c(N(C)S(=O)(=O)c2cccc(C(=O)NC(C)C3CC4CCC3C4)c2)cc1Cl (configuration not stated)	MCF10A rerep inconclusive
CC1CCCCN1c1nc(-c2ccncc2)nc2ccccc12 (configuration not stated)	SW480 rerep inconclusive, KB-V1 MDR tox inconclusive, MCF10A rerep inconclusive
CC(=O)Nc1ccc(NC(=O)c2ccc3c(c2)NC(=O)c2ccccc2S3)cc1	KB-V1 MDR tox inconclusive (no result: SW480 rerep, MCF10A rerep, hERG WT inh, KCNH2 3.1 block)
CN1CCN(Cc2cc(Cl)c3cccnc3c2OC(=O)c2cccs2)CC1	SW480 rerep inconclusive, KB-V1 MDR tox 5.8µM, KB-3-1 cytotox inconclusive, MCF10A rerep inconclusive
Cc1ccc2nc(SCC(=O)c3ccccc3)nc(=O)n2c1	SW480 rerep 1.8µM
CN1CCCc2cc(C=O)ccc21	none
CC(C)c1ccc(NC(=O)c2ccc3c(c2)CCCN3S(C)(=O)=O)cc1	KB-V1 MDR tox inconclusive (no result: SW480 rerep, MCF10A rerep, hERG WT inh, KCNH2 3.1 block)
COc1ccccc1-c1noc(CCCC(=O)Nc2ccc(C(N)=O)cc2)n1	MCF10A rerep inconclusive
CN(Cc1ccc(F)cc1)C(=O)C(Cc1ccccc1)NC(=O)c1ccccc1 (configuration not stated)	KB-V1 MDR tox 10.3µM
CCOC(=O)c1c(NC(=O)Cc2cccs2)sc(C)c1C	KB-V1 MDR tox inconclusive, MCF10A rerep 3.7µM
C[C@]12CCC(O)CC1=CCC1C2CC[C@]2(C)/C(=N\NC(N)=S)CCC12 (some centres not stated)	none
Cc1ccc(Cl)cc1N1CCN(S(=O)(=O)c2ccc3c(c2)oc(=O)n3C)CC1	KB-V1 MDR tox 13µM
COCc1ccc(-c2c(-c3ccc(OC)cc3)oc(=O)c3cc(OC)c(OC)cc23)cc1	MCF10A rerep 2.6µM
CCOc1ccc(-n2c(N)c(C(=O)NCc3ccco3)c3nc4ccccc4nc32)cc1	SW480 rerep inconclusive, KB-V1 MDR tox inconclusive, MCF10A rerep 13µM
C/C(N)=C(/C#N)C(=O)CSc1nnc(COc2cc(C)ccc2C)o1	MCF10A rerep 18µM
C/C(=N\Nc1cc(C)nc(-c2ccccc2O)n1)c1ccccc1	SW480 rerep inconclusive, MCF10A rerep inconclusive
CN1CCN(C(=S)Nc2cccc(Cl)c2)CC1	KB-V1 MDR tox 13µM
CCC(C)N(C(=O)CSc1ncnc2sccc12)C1CCS(=O)(=O)C1 (configuration not stated)	none
Cc1c(P(=S)(c2ccccc2)c2ccccc2)[n+]2ccccc2n1CCc1ccccc1	KB-3-1 cytotox 13µM (no result: SW480 rerep, MCF10A rerep, hERG WT inh, KCNH2 3.1 block)
COc1ccc(C(=O)NCCNc2nc3c(C)cccc3cc2C#N)cc1OC	SW480 rerep 2.6µM, KB-3-1 cytotox inconclusive, MCF10A rerep 0.58µM
CC1(C)OC2COC(c3[nH]nc4c(=O)[nH]c(=O)[nH]c34)C2O1 (configuration not stated)	none (no result: SW480 rerep, MCF10A rerep)
Cc1ccc(NC(=O)c2ccc(S(=O)(=O)N3CCCC3)cc2)cc1	KB-V1 MDR tox 23µM
Cc1oc2ccc(O)cc2c1C(=O)c1ccc(F)cc1	none
COc1ccc(S(=O)(=O)Nc2ccc(N3CCOCC3)nc2)cc1	SW480 rerep inconclusive, MCF10A rerep inconclusive
Cc1ccc(N(NC(=O)C(O)(c2ccccc2)c2ccccc2)C(=O)CCl)cc1	SW480 rerep 18.4µM, KB-V1 MDR tox inconclusive, KB-3-1 cytotox inconclusive, MCF10A rerep 23.1µM
COc1ccc(NC(=O)C2CCC(N3C(=O)C4C5C=CC(C5)C4C3=O)CC2)cc1 (configuration not stated)	none
CC(C)c1ccc(C(=O)Nc2ccc(N3CCOCC3)cc2)cc1	SW480 rerep inconclusive, KB-3-1 cytotox inconclusive, MCF10A rerep 23.1µM
Cc1sc(NC(=O)CSc2nnnn2C2CCCCC2)c(C#N)c1C	none
CN(C)C(=O)C1(c2ccccc2)CCN(S(=O)(=O)c2ccccc2)CC1	KB-V1 MDR tox 21µM, KB-3-1 cytotox inconclusive
Clc1cccc(-n2ncc3c(NCCC4=CCCCC4)ncnc32)c1	none (no result: SW480 rerep, MCF10A rerep, hERG WT inh, KCNH2 3.1 block)
Cc1ccc(C(O)(C(=O)NNS(=O)(=O)c2ccc(C)cc2)c2ccc(C)cc2)cc1	KB-V1 MDR tox inconclusive
CCCCCCCCCC[n+]1cccc2c3ccccc3ccc21	KB-3-1 cytotox 1.16µM
CCCn1c(NC(=O)c2ccco2)nc2ccccc21	KB-V1 MDR tox 15µM
CCOc1cc(N2CCOCC2)c(OCC)cc1NC(=O)c1cccc(S(=O)(=O)N2CC(C)OC(C)C2)c1 (configuration not stated)	none (no result: SW480 rerep, MCF10A rerep)
Nc1cccc(C#Cc2ccc3c(c2)C(=O)/C(=C/c2ccsc2)O3)c1	SW480 rerep inconclusive
O=C(N/N=C/c1ccccc1F)c1ccc(COc2ccccc2Cl)o1	KB-V1 MDR tox 18µM, MCF10A rerep inconclusive
O=C(c1ccccc1)N1CCCC(C(=O)N2CCCCCC2)C1 (configuration not stated)	KB-V1 MDR tox 21µM
CC(c1ccon1)N(C)Cc1cn(C)nc1-c1cccc(Cl)c1 (configuration not stated)	SW480 rerep inconclusive, KB-V1 MDR tox inconclusive, MCF10A rerep inconclusive
CCOC(=O)C(NC(=O)CC(C)C)(Nc1sc(C)c(CC)c1C#N)C(F)(F)F (configuration not stated)	KB-V1 MDR tox inconclusive
O=C1CCN(CCc2ccccc2)CCN1[C@H](COc1ccccc1)Cc1ccccc1	SW480 rerep inconclusive, KB-V1 MDR tox inconclusive, KB-3-1 cytotox inconclusive, hERG WT inh -257, KCNH2 3.1 block -100
C[n+]1ccc(C(c2c[nH]c3ccccc23)c2cc[n+](C)c3ccccc23)c2ccccc21	KB-3-1 cytotox 1.5µM (no result: SW480 rerep, MCF10A rerep, hERG WT inh, KCNH2 3.1 block)
COc1ccc(CNC(=O)c2cnn(-c3ccc(C)cc3)c2C2CCN(C(=O)OC(C)(C)C)CC2)cc1	KB-3-1 cytotox inconclusive (no result: SW480 rerep, MCF10A rerep, hERG WT inh, KCNH2 3.1 block)
Cc1ccc(OCC(=O)N/N=C/c2cccnc2)cc1	none
CCc1ccc(NC(=O)COc2ccc(/C=C(/C#N)c3nc4ccccc4[nH]3)cc2OC)cc1	SW480 rerep inconclusive, KB-V1 MDR tox inconclusive, KB-3-1 cytotox 1.5µM, MCF10A rerep inconclusive
CCOc1ccc(C(=O)N2CCN(c3ccccc3)CC2)cc1OCC	none
